Assay outcomes (PubChem)
In the library only some 9.3% were active in any assay of this set; here they are far more common.
Vaccinia Venus: inhibitors of vaccinia virus (Venus reporter). hit rate 0.46% among 330,000. Potency, µM (titrated, usually from 36.5 µM), inactives show at the highest dose activity change, negative = inhibition, most hits filed as inhibitors. Vaccinia virus Venus reporter expression, fluorescence. AID 720580; calls by dose curve; tested in A549 cells; note: potency is the fitted concentration of half-maximal effect; nearly all actives have a fitted effect of over 30% in size
FMDV antiviral: blocks foot and mouth disease virus; FMDV antiviral cell-based qHTS; AID 1159524; hit rate 1.2% among 410,000; Potency, µM (highest dose often 57.9 µM), inactives show at the top dose activity change, negative = inhibition, hits mostly inhibitors; calls by dose curve; tested in HEK293T cells; note: read-out not given here; potency is the fitted concentration of half-maximal effect; nearly all actives have a fitted effect of over 45% in size
Vaccinia mCherry: inhibitors of vaccinia virus infection (mCherry reporter signal); Vaccinia virus mCherry reporter infection, fluorescence; Potency, µM (titrated, usually from 36.5 µM), for the others: at the top dose activity change, negative = inhibition, hits mostly inhibitors; hit rate 0.63% among 310,000; AID 720579; calls by dose curve; tested in A549 cells; note: potency is the fitted concentration of half-maximal effect; nearly all actives have a fitted effect of over 35% in size
HCV inh: blocks hepatitis C virus. Huh7.5.1 HCVcc-Cre infection, luciferase reporter, 44 h. Potency, µM (highest dose often 41.8 µM), without a hit: at the highest dose activity change, negative = inhibition, usual class: inhibitors. hit rate 3.4% among 340,000; note: potency is the fitted concentration of half-maximal effect
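1,000 cells/well; 4 h culture; + compound; + HCVcc-Cre (~0.5 moi); 44 h; luciferase substrate, RT 15 min; read 15 sec.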
Sm TGR block: S. mansoni TGR enzyme inhibition. Q962Y6. purified TGR, DTNB reduction, TNB absorbance 405 nm. Potency, µM (top dose mostly 114 µM), for inactives: top-dose activity change, negative = inhibition, hits mostly inhibitors. hit rate 3% among 360,000; note: potency is the fitted concentration of half-maximal effect; nearly all actives have a fitted effect of over 60% in size
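First, TGR (20 nM dispensed) and NADPH were mixed with compound. Second, a 15 min room-temperature incubation followed. Third, further NADPH and then DTNB were added to start the reaction. Finally, TNB absorbance was monitored kinetically.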
HCMV inh: blocks human cytomegalovirus replication; hit rate 4.5% among 410,000; HFF cells, HCMV-luciferase reporter, 72 h; hits give low values; AID 1259415; activity change, negative = inhibition, % at 57.5 µM; in the data active = activity change below about -60%; inconclusive = no clear call, values can overlap the other calls; inactive = above about -39%
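HFF cells seeded 16 h at 37C, treated with compounds, infected with luciferase-reporter HCMV at MOI 1 PFU/cell; luciferase read at 72 h post infection, normalized to buffer-only and Salinomycin controls.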
An asterisk follows results filed as active; i = inactive; ? = inconclusive; nt = not tested or not shown; [ ] = another dose, or the depositor's remark. Unless noted, calls come from the whole dose curve; as a rule, active = well fitted curve in the direction sought with a large enough effect; inconclusive = small, poorly fitted or top-dose-only effect, or another doubt; inactive = no such curve, though single readings can be large; an effect the other way counts as inactive or inconclusive. % is set by controls: 0 for no effect and ±100 for the full control effect.

SMILES | Vaccinia Venus | FMDV antiviral | Vaccinia mCherry | HCV inh | Sm TGR block | HCMV inh
C/C(=N\NC(=O)c1ccccc1O)c1cccc(NC(=O)c2ccccc2)c1 | nt | 29% | nt | -4% | 8% | 289
O=C(CSc1ccc(S(=O)(=O)N2CCCC2)cn1)Nc1ccc([N+](=O)[O-])cc1C(F)(F)F | -17% | ? | -6% | 13µM* | nt | -12
CC(=O)N1CCc2cc(S(=O)(=O)CCC(=O)NCc3ccc(C)o3)ccc21 | -11% | -10% | -26% | 14% | 11µM* | 6
CCOc1ccc(NC(=O)n2ncc3c(C)cccc32)cc1 | nt | 75% | nt | -12% | 0% | 75
CCC(CC)C(=O)Nc1nnc(S(=O)(=O)N(C)c2cc(C)cc(C)c2)s1 | -3% | -9% | -8% | nt | -11% | 93
Cc1oc(-c2cccc(Cl)c2)nc1CN1CCCC(C(=O)NCCc2ccc(Cl)cc2)C1 (centres undefined) | -22% | ? | ? | nt | -7% | 7
CC(C)N1CC(C(=O)Nc2ccc(C#N)cc2)CC1=O (centres undefined) | nt | -11% | nt | 9% | 0% | 48
COc1ccccc1NC(=O)CSc1nccc(-c2ccco2)n1 | nt | -13% | nt | -8% | 25µM* | 16
CC(=O)c1ccc(OCc2c(-c3ccccc3)nnn2CC(=O)NS(=O)(=O)c2ccc(C)cc2)cc1 | -4% | -2% | -9% | nt | nt | 29
CCOC(=O)c1cc(-c2ccc(C)cc2)n(CC(=O)Nc2ccccc2F)c1C | ? | 13% | ? | nt | 5% | -82*
O=C(C=Cc1ccccc1Cl)c1ccccc1 | -4% | 15% | -8% | 3% | nt | -24
COc1ccc(CSc2nncn2C)cc1[N+](=O)[O-] | 8% | 13% | ? | 10% | 4% | -20
CC[C@H](C)[C@@H](CN[C@H](C)CNC)NCCC(c1ccccc1)c1ccccc1 | ? | -25% | ? | ? | -30% | -97*
C[C@]12CC[C@@H]3c4ccc(O)cc4CC[C@H]3[C@@H]1CC[C@@H]2O | -19% | -17% | -6% | -6%[8.37 µM] | 7% | -24
O=C(Nc1ccccc1C(=O)Nc1nnc(C(F)(F)F)s1)c1ccccc1Cl | -47% | ? | ? | 11µM* | 10% | -103*
Cc1nn(-c2ccc(NC(=O)c3ccncc3)cc2)c(C)c1Cl | -14% | 18µM* | -12% | 3.2µM* | 0% | -91*
c1ccc(-n2cnc3ccccc32)cc1 | nt | 22% | nt | -1% | -1% | -93*
CC1Cc2ccccc2N1Cc1cc(=O)n2ccsc2n1 (centres undefined) | -6% | 3% | -22% | ? | 22µM* | 32
CCNc1nc(NCC)n2c(SCC(=O)Nc3ccccc3[N+](=O)[O-])nnc2n1 | -8% | -7% | -6% | -6% | -10% | 14
CCc1nc(C)cn1S(=O)(=O)c1cc(C)c(OC)c(C)c1C | ? | -28% | -21% | 2.8µM* | 0% | -76*
Cc1cc(C)n(-c2nc(NCc3cccnc3)c3c4c(sc3n2)COC(C)(C)C4)n1 | ? | ? | ? | -23% | ? | -34
N#Cc1c(-c2ccccc2)cc(C2CC2)nc1N | nt | -21% | nt | ? | 7% | -6
CC(=O)c1cccc(-c2ccc3c(c2)C(C)(Cc2ccccc2C#N)C(=O)N3)c1 (centres undefined) | -22% | -10% | -12% | nt | nt | -66*
CCOc1cc(C)c(S(=O)(=O)Nc2ccc3cn[nH]c3c2)cc1C | ? | nt | -27% | 10µM* | -1% | nt
COc1ccc(N2CCc3c(C)nc4c(OC)cc(OC)cc4c32)cc1 | ? | ? | ? | 13µM* | 7% | -108*
SMILES | Vaccinia Venus | FMDV antiviral | Vaccinia mCherry | HCV inh | Sm TGR block | HCMV inh
NS(=O)(=O)c1ccc(NNC(=O)c2ccccc2)cc1 | nt | -2% | nt | 1% | -14% | 5
CC1=Nc2cc(C(=O)NCCc3ccc(Cl)cc3)ccc2Sc2ccc(C)cc21 | ? | -2% | ? | nt | -2% | -65*
Cc1sc2ncnc(NCC(C)(C)N3CCOCC3)c2c1C | ? | 0% | nt | 5.6µM* | 3% | -40
CCc1ccc(-c2cn3nc(C)c(C)nc3n2)cc1 | nt | -46% | nt | -11% | -18% | -87*
COc1ccc(C(C#N)=C2C=CC(=NO)C=C2)cc1 | 39%[7.34 µM] | 10% | -13%[7.34 µM] | ? | -4% | -24
CC(C)(C)CC(=O)Nc1nnc(C(F)(F)F)s1 | -10% | -8% | -15% | 15% | -12% | -19
O=C(C1=C[C@H](c2coc3ccccc3c2=O)C[C@H](OCCCCO)O1)N1CCN(Cc2ccccc2)CC1 | -8% | -5% | 5% | 13% | ? | ?
COc1cc(C(C)=NNC(=O)c2ccncc2)ccc1O | -4% | 4% | -12% | -1% | nt | -101*
c1ccc(-c2csc3ncnc(NCC4COc5ccccc5O4)c23)cc1 (centres undefined) | ? | 28µM* | ? | 0.56µM* | 0% | -88*
O=C(CSc1nc(-c2ccccc2)c(-c2ccccc2)[nH]1)N1CCN(S(=O)(=O)c2ccccc2)CC1 | nt | ? | nt | ? | -20% | -88*
CC1CN(C(=O)COC(=O)c2cc(Cl)ccc2[N+](=O)[O-])CC(C)O1 (centres undefined) | -9% | 4% | -15% | -6% | 2% | 10
Cc1cc(C)n2nc(CNS(=O)(=O)c3ccccc3)nc2n1 | -4% | 3% | -5% | nt | -12% | 16
Cc1csc(N/N=C/c2ccc([N+](=O)[O-])cc2)n1 | -9% | 9% | ? | -21% | 2% | -15
CCn1c(NCc2ccccc2NS(=O)(=O)c2ccc(C)cc2)nc2ccccc21 | ? | -1% | ? | 14µM* | -3% | 35
Cc1cc(/C=N/Nc2ncnc(N)c2[N+](=O)[O-])c(C)n1-c1ccccc1 | -7% | 3.5µM* | ? | ? | 0% | -83*
CC(C)(C)Cc1c(-c2ccc(C#N)cc2)nc2c(Cl)cc(C(F)(F)F)cn12 | -10% | ? | 9% | nt | nt | -83*
Cc1ncc(CN2CCC(C(=O)Nc3ccc(-n4cccn4)cc3)CC2)s1 | -12% | -13% | i | -14% | -17% | 8
O=C(CSc1ccc(S(=O)(=O)N2CCOCC2)cn1)Nc1ccc(F)c(F)c1 | nt | ? | nt | 6.3µM* | 2% | 0
COc1cc(SC)ccc1C(=O)Nc1ccc(Br)cn1 | nt | -93% | nt | ? | 2% | -83*
CSCCC(NS(=O)(=O)c1ccc(Cl)cc1)C(=O)O (centres undefined) | -9% | -8% | i | 12% | -1% | -9
Cc1ccc(OCC(O)Cn2c(=N)n(Cc3ccccc3)c3ccccc32)cc1 (centres undefined) | 14µM* | 0% | 11µM* | ? | -10% | -74*
